Sampled rows, rich in hits. Any-hit rate of the full collection: about 12%.
G9a block: G9a (human) methyltransferase inhibition. Q96KQ7. G9a H3K9 monomethylation, AlphaScreen, 2 h. Potency, µM (series often up to 102 µM), for the others: at the top dose activity, negative = inhibition, most hits filed as inhibitors. 8.8% of 350,000 active; further: potency means the concentration at half of the fitted maximal effect; on the % scale 0 is the no-effect control and ±100 the full control effect; nearly all actives have a fitted effect of over 75% in size
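Enzyme 20 nM + cpd, 15 min RT; add b-H3K9 pep 500 nM / SAM 20 uM; 2 h RT; anti-H3K9me1 Ab 0.5 ug/mL + SA donor / anti-rabbit acceptor beads 20 ug/mL each, 10 min; AlphaScreen read.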
PI5P4Ka inh: blocks human PI5P4K alpha kinase activity; P48426; max response, %; 1.2% of 330,000 active; AID 652105; PI5P4Kalpha enzyme, ADP-Glo luminescence, 60 min; active compounds read low; active means max response of -50% or lower; inconclusive means between -30% and -50%; inactive means -30% or higher; further: value at the top dose of about 77 µM; on the % scale 0 is the no-effect control and ±100 the full control effect
Target sequence (P48426 whole entry, looked up): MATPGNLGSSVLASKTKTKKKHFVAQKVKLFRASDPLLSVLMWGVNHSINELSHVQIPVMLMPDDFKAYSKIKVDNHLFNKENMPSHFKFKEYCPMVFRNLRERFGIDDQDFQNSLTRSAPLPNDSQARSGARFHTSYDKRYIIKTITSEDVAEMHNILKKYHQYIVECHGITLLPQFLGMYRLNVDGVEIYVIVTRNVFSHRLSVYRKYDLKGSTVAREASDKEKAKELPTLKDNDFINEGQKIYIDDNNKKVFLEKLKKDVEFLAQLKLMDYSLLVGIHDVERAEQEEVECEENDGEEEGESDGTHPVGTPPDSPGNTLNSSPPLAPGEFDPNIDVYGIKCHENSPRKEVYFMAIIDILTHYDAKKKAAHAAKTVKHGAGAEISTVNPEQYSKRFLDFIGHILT
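Enzyme plus substrate dispensed, test compounds pinned in, then ATP (5 microM final) added. After 60 min at RT, ADP-Glo reagent 1 for 45 min and reagent 2 for 30 min preceded luminescence imaging.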
PLK1 PBD block: PLK1 (human) polo-box domain binding inhibition. P53350. Plk1 PBD binding of FITC phosphopeptide, fluorescence polarization. Potency, µM, inactives show max response, negative = inhibition, actives largely listed as inhibitors. 2.8% of 360,000 active. AID 720504; further: potency means the concentration at half of the fitted maximal effect; series mostly up to about 57 µM; on the % scale 0 is the no-effect control and ±100 the full control effect; nearly all actives have a fitted effect of over 65% in size
BAZ2B inh: inhibitors of human BAZ2B bromodomain; AID 504333; Potency, µM (titrated, usually from 114 µM), without a hit: top-dose activity change, negative = inhibition, actives largely listed as inhibitors; 4.4% of 360,000 active; Q9UIF8; AlphaScreen BAZ2B-H3K14Ac peptide displacement; further: potency means the concentration at half of the fitted maximal effect; on the % scale 0 is the no-effect control and ±100 the full control effect; nearly all actives have a fitted effect of over 60% in size
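AlphaScreen luminescence quantifies BAZ2B engagement of H3K14Ac peptide; the protein and biotinylated peptide are both at 50 nM final, buffer PBS pH 7.4 with 0.01% Tween-20, all steps at room temperature.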
JMJD2A Tudor: JMJD2A Tudor domain (human) inhibition; 4.4% of 390,000 active; AlphaScreen JMJD2A-Tudor / H3K4me3 peptide binding; Potency, µM (doses to about 114 µM), for inactives: at the top dose activity change, negative = inhibition, actives largely listed as inhibitors; O75164; further: potency means the concentration at half of the fitted maximal effect; on the % scale 0 is the no-effect control and ±100 the full control effect; nearly all actives have a fitted effect of over 50% in size
HP1b binding inh: HP1-beta chromodomain-methylated histone interaction inhibition. 0.56% of 390,000 active. AlphaScreen HP1-beta / biotin-H3K9me3 peptide binding. Potency, µM (series often up to 114 µM), for inactives: top-dose activity change, negative = inhibition, most hits filed as inhibitors. AID 540317. P83916; further: potency means the concentration at half of the fitted maximal effect; nearly all actives have a fitted effect of over 70% in size
Target sequence (P83916 whole entry, looked up): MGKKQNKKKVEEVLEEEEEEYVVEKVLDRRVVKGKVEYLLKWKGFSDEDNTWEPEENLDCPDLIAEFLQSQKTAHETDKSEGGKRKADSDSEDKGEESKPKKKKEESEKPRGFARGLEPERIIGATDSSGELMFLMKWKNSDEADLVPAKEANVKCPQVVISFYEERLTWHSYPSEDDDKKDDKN
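HP1-beta protein (50 nM final) preincubated 30 min at room temperature with biotinylated H3(1-18)K9me3 peptide (50 nM) in PBS pH 7.4, 0.01% Tween-20, then compound added for 30 min. AlphaScreen streptavidin donor/nickel chelate acceptor beads (10 ug/mL final), 30 min dark, luminescence read.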
Numbers without * were called inactive; ? = inconclusive; nt = not tested or not shown; ! = not active in a repeat; [ ] = dose if it differs, or a comment. Unless noted, the call rests on the fitted dose curve; in most records, active means well fitted curve in the direction sought with a large enough effect; inconclusive means small, poorly fitted or top-dose-only effect, or another doubt; inactive means no such curve, though single readings can be large; an effect the other way counts as inactive or inconclusive.

SMILES	G9a block	PI5P4Ka inh	PLK1 PBD block	BAZ2B inh	JMJD2A Tudor	HP1b binding inh
O=C(N/N=C/c1cc([N+](=O)[O-])ccc1O)C1C2CCCCC21 (stereo not drawn)	?	nt	nt	44.7µM*	nt	nt
O=C(CCS(=O)(=O)c1ccc(Br)cc1)N1CCN(c2ccccc2)CC1	?	4.6	-8.1%	?	-30.2%	-23.4%
O=C(NCCc1ccccc1)c1ccc2nc(-c3ccco3)c(-c3ccco3)nc2c1	1.41µM*	-63.3*	?	10µM*	56.2µM*	?
COc1cc2nc(N(CCN(C)C)C(=O)c3ccc(S(=O)(=O)N(C)CC4CCCO4)cc3)sc2cc1OC (stereo not drawn)	31.6µM*	1.4	-12.8%	?	-19.1%	28.3%
Cc1c(Cl)cccc1Nc1ccccc1C(=O)O	44.7µM*!	11.1	-23.9%	-33.3%	-9.7%	16.9%
CCN1CCCC1CNC(=O)C(=O)Nc1ccccc1 (stereo not drawn)	23.3%[59 µM]	-0.2	5.5%	-20.6%	-17.1%	31.5%
CN(C)c1ccc(N=Nc2ccccc2C(=O)OCC(=O)N(C)c2ccccc2)cc1	8.91µM*	-3.3	1.0%	10µM*	12.6µM*	?
O=c1oc2ccccc2nc1/C=C(\O)c1ccccc1	nt	-3.3	-9.1%	?	-3.7%	50.5%
Cc1ccc(C(=O)O)cc1NC(=S)NC(=O)c1ccc(COc2ccccc2)cc1	nt	-2.0	?	50.1µM*	?	6.9%
Cc1ccc(NCCc2ccc(C)nc2)cc1	50.1µM*	7.0	-7.1%	-19.1%	-34.2%	-7.8%
Cc1ccc2nc(-c3cccnc3)oc2c1	49.3%[12.7 µM]	0.2	-8.8%	7.9%	-14.2%[57.1 µM]	23.1%
Cc1ccc(S(=O)(=O)N(Cc2cc3ccc(C)cc3[nH]c2=O)c2ccccc2)cc1	2.0%	-5.2	33.6µM*	-1.3%	-8.1%[11.4 µM]	-9.4%
O=c1c2ccccc2nc(COc2ccccc2)n1/N=C/c1ccc(O)c(O)c1	3.16µM*	-15.0	-0.7%	44.7µM*	?	-16.6%
CCc1ccccc1NC1=NCC(=O)N1Cc1ccc2c(c1)OCO2	-25.3%[59 µM]	-11.4	29.9µM*	-4.2%	-34.4%[11.4 µM]	2.0%
CNCc1ccccc1Sc1cc(O)ccc1O	1µM*	?	5.32µM*	35.5µM*	17.8µM*	10µM*
CCOC(=O)[C@]12CCC=C1N(Cc1ccc3c(c1)OCO3)C(=O)[C@H](CC(=O)NCc1cccc(C(F)(F)F)c1)C2	nt	4.7	-2.4%	nt	nt	nt
Oc1c(N=Nc2ccccc2)sc2ccccc12	nt	-6.8	-13.9%	2µM*	?	-24.3%
COc1ccccc1N1C(=O)c2cccc3c(N(C)CCO)ccc(c23)C1=O	11.4%	-4.4	-19.6%	4.2%	11.6%	60.8%
CC(C)COC(=O)N(C)C[C@@H]1OCc2cnnn2CCCC(=O)N([C@H](C)CO)C[C@@H]1C	nt	0.4	-5.5%	nt	nt	nt
c1ccc(OCc2nc3ccccc3s2)cc1	57.7%[59 µM]	nt	-6.9%	57.8%	64.2%	93.3%
COc1ccc(CNC(=O)CNC(c2ccccc2)c2ccccc2)cc1OC	5.6%	-0.3	-8.1%	-37.1%	-13.0%	-4.1%
COCCCNC(=O)C(=O)NCC(c1ccc2c(c1)OCO2)N1CCOCC1 (stereo not drawn)	4.0%[59 µM]	nt	nt	-2.0%	-16.8%	12.4%[57 µM]
CC(=O)Nc1cccc(NC(=O)CSc2nnc(Cc3cccn3C)n2-c2ccc(F)cc2)c1	?	nt	-2.2%	?	?	-13.9%
Cc1c(/C=N/NC(N)=O)c2ccccn2c1C(=O)c1ccncc1	44.7µM*	6.2	-0.8%	-37.1%	?	4.1%
Nc1ccc(Oc2cc(N)cc(Oc3ccccc3)c2)cc1	?	15.2	-5.5%	50.1µM*	?	?
SMILES	G9a block	PI5P4Ka inh	PLK1 PBD block	BAZ2B inh	JMJD2A Tudor	HP1b binding inh
O=C1C(c2[nH]c3ccc(S(=O)(=O)O)cc3c2O)=Nc2ccc(S(=O)(=O)O)cc21	17.8µM*	nt	nt	nt	nt	nt
O=C(OCc1cnc(Cl)s1)c1c(F)cccc1F	12.4%	-22.1	23.8µM*	13.2%	?	42.9%
COC(=O)C1=C(C(=O)OC)SC(=C2C(=S)C(C)(C)N(C(=O)C(C)C)c3ccccc32)S1	1.78µM*	nt	-12.5%	8.91µM*	11.2µM*	7.08µM*
O=C(Cn1c(=O)sc2ccccc21)NCc1ccccn1	-0.8%[59 µM]	-5.1	21.2µM*	-4.5%	?	13.3%
Cc1ccc(C(=O)NC(=S)NCC2CCCO2)cc1Br (stereo not drawn)	44.7µM*	9.1	0.7%	?	-19.4%	5.9%
COc1ccc(S(=O)(=O)N2CCCCCC2)cc1NC(=O)CN1C(=O)NC(C)(c2ccccc2)C1=O (stereo not drawn)	15.8µM*	6.5	-1.4%	-0.9%	-14.5%	32.6%
N#CC(C#N)=C1c2cc(S(N)(=O)=O)ccc2-c2ccc(S(N)(=O)=O)cc21	17.8µM*	-2.6	-4.7%	-36.7%	-7.9%	36.2%
O=C(NCc1nnnn1-c1ccc(F)cc1)c1ccc2c(c1)OCO2	nt	0.0	-5.4%	nt	nt	nt
COc1ccc(NC(=O)Nc2cc(-c3cn4cccnc4n3)ccc2C)cc1	0.8%[59 µM]	nt	nt	-28.2%	-4.1%	51.1%
COc1ccc(C2c3[nH]c4ccc(OC)cc4c3CCN2C(=O)Nc2ccccc2)cc1 (stereo not drawn)	?	nt	nt	?	?	-7.0%
CCOC(=O)c1c(C)[nH]c(C(=O)OCC(=O)N(CC)c2c(N)n(Cc3ccccc3)c(=O)[nH]c2=O)c1C	nt	0.5	-12.3%	nt	-7.7%	25.3%
O=C(Nc1cc(Cl)ccc1Cl)c1cc(S(=O)(=O)NCCc2ccccc2)ccc1F	3.6%[59 µM]	nt	nt	4.6%	-9.5%	40.8%
Cc1nc(-c2ccc(F)cc2)c(CC(=O)N(C)CC(=O)Nc2ccc(Br)cc2C)s1	31.6µM*	3.5	1.7%	-19.5%	-33.1%	5.6%
CC(C)c1ccc(C2(C)NC(=O)N(CC(=O)N3CCN(C(=O)c4cccs4)CC3)C2=O)cc1 (stereo not drawn)	11.6%[2.33 µM]	0.1	-3.1%	-3.7%	-18.5%	21.8%
CCCCCn1cc2c(c1-c1ccc(Cl)cc1)c(=O)n(C)c(=O)n2C	-37.4%[59 µM]	nt	nt	-13.1%	-20.8%	-9.5%

Assay outcomes from PubChem.
